Laboratory results taken from PubChem BioAssay (NCATS).
Inconclusive results are not listed. A call without a number means that no potency is given here. Unmarked numbers belong to inactive results. Calls of active or inactive are those of the source. The call rests on the fitted dose curve; in most records, active means well fitted inhibition curve with a large enough effect; inconclusive means small, poorly fitted or top-dose-only effect; inactive means flat fitted curve, though single readings scatter.

Columns and labels:
[1] = qHTS profiling for inhibitors of Plasmodium falciparum proliferation (AID 504749); further: nearly all actives have a fitted effect of over 60% in size; conditions: P. falciparum in erythrocytes, SYBR Green DNA, 72 h
How it was run: (§1)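 Parasite proliferation within erythrocytes, 72 h exposure. Endpoint: SYBR Green I fluorescence after overnight lysis at room temperature. Controls: 0.29 uM artemisinin, DMSO.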

3D7 = assay: as above; conditions: P. falciparum in erythrocytes, SYBR Green DNA, 72 h; series mostly up to 28.7 µM
How it was run: as §1

7G8 = assay: as above; conditions: P. falciparum in erythrocytes, SYBR Green DNA, 72 h; series mostly up to 28.7 µM
How it was run: as §1

AA1029 = assay: as above; conditions: P. falciparum in erythrocytes, SYBR Green DNA, 72 h; series mostly up to 28.7 µM
How it was run: as §1

AS120 = assay: as above; conditions: P. falciparum in erythrocytes, SYBR Green DNA, 72 h; series mostly up to 28.7 µM
How it was run: as §1

ATS189 = assay: as above; conditions: P. falciparum in erythrocytes, SYBR Green DNA, 72 h; series mostly up to 28.7 µM
How it was run: as §1

ATS95 = assay: as above; conditions: P. falciparum in erythrocytes, SYBR Green DNA, 72 h; series mostly up to 28.7 µM
How it was run: as §1

C2A = assay: as above; conditions: P. falciparum in erythrocytes, SYBR Green DNA, 72 h; series mostly up to 28.7 µM
How it was run: as §1

CP185 = assay: as above; conditions: P. falciparum in erythrocytes, SYBR Green DNA, 72 h; series mostly up to 28.7 µM
How it was run: as §1

CP191 = assay: as above; conditions: P. falciparum in erythrocytes, SYBR Green DNA, 72 h; series mostly up to 28.7 µM
How it was run: as §1

CP192 = assay: as above; conditions: P. falciparum in erythrocytes, SYBR Green DNA, 72 h; series mostly up to 28.7 µM
How it was run: as §1

CP194 = assay: as above; conditions: P. falciparum in erythrocytes, SYBR Green DNA, 72 h; series mostly up to 28.7 µM
How it was run: as §1

CP201 = assay: as above; conditions: P. falciparum in erythrocytes, SYBR Green DNA, 72 h; series mostly up to 28.7 µM
How it was run: as §1

CP211 = assay: as above; conditions: P. falciparum in erythrocytes, SYBR Green DNA, 72 h; series mostly up to 28.7 µM
How it was run: as §1

CP215 = assay: as above; conditions: P. falciparum in erythrocytes, SYBR Green DNA, 72 h; series mostly up to 28.7 µM
How it was run: as §1

CP217 = assay: as above; conditions: P. falciparum in erythrocytes, SYBR Green DNA, 72 h; series mostly up to 28.7 µM
How it was run: as §1

CP237 = assay: as above; conditions: P. falciparum in erythrocytes, SYBR Green DNA, 72 h; series mostly up to 28.7 µM
How it was run: as §1

CP238 = assay: as above; conditions: P. falciparum in erythrocytes, SYBR Green DNA, 72 h; series mostly up to 28.7 µM
How it was run: as §1

CP203 = assay: as above; conditions: P. falciparum in erythrocytes, SYBR Green DNA, 72 h; series mostly up to 28.7 µM
How it was run: as §1

[2] = at 28.7 µM (top of the series), parasite line A
[3] = at 28.7 µM (top of the series), parasite line B
Potency means the concentration at half of the fitted maximal effect.

Cc1ccc(O)c(-n2nc3ccccc3n2)c1
activity, negative = inhibition [1, 2]: 4.17%
activity, negative = inhibition [1, 3]: 15.3%
Potency (3D7): inactive
Potency (7G8): inactive
Potency (AA1029): inactive
Potency (AS120): inactive
Potency (ATS189): inactive
Potency (ATS95): inactive
Potency (C2A): inactive
Potency (CP185): inactive
Potency (CP191): inactive
Potency (CP192): inactive
Potency (CP194): inactive
Potency (CP201): inactive
Potency (CP211): inactive
Potency (CP215): inactive
Potency (CP217): inactive
Potency (CP237): inactive
Potency (CP238): inactive

Nc1cc(-c2ccncc2)c[nH]c1=O
activity, negative = inhibition [1, 2]: 17.9%
activity, negative = inhibition [1, 3]: 15.4%
Potency (3D7): inactive
Potency (AA1029): inactive
Potency (AS120): inactive
Potency (ATS189): inactive
Potency (ATS95): inactive
Potency (C2A): inactive
Potency (CP185): inactive
Potency (CP191): inactive
Potency (CP192): inactive
Potency (CP194): inactive
Potency (CP201): inactive
Potency (CP211): inactive
Potency (CP215): inactive
Potency (CP217): inactive
Potency (CP237): inactive
Potency (CP238): inactive

O=C1CN(/N=C/c2ccc(-c3ccc([N+](=O)[O-])cc3)o2)C(=O)N1
activity, negative = inhibition [1, 2]: -11.3%
activity, negative = inhibition [1, 3]: -1.58%
Potency (AA1029): inactive
Potency (AS120): inactive
Potency (ATS189): inactive
Potency (ATS95): inactive
Potency (C2A): inactive
Potency (CP185): inactive
Potency (CP191): 7.08 µM (active)
Potency (CP192): inactive
Potency (CP194): inactive
Potency (CP203): inactive
Potency (CP211): inactive
Potency (CP217): inactive
Potency (CP238): inactive

CCOc1ccc2nc(S(N)(=O)=O)sc2c1
activity, negative = inhibition [1, 2]: -5.98%
Potency (3D7): inactive
Potency (7G8): inactive
Potency (AA1029): inactive
Potency (AS120): inactive
Potency (ATS189): inactive
Potency (C2A): inactive
Potency (CP185): inactive
Potency (CP191): inactive
Potency (CP192): inactive
Potency (CP194): inactive
Potency (CP201): inactive
Potency (CP215): inactive
Potency (CP217): inactive
Potency (CP237): inactive
Potency (CP238): inactive

Cc1cc(O)c2ccccc2c1O
activity, negative = inhibition [1, 2]: 7.28%
activity, negative = inhibition [1, 3]: -10.1%
Potency (3D7): 12.6 µM (active)
Potency (AA1029): inactive
Potency (AS120): inactive
Potency (ATS189): inactive
Potency (ATS95): inactive
Potency (C2A): inactive
Potency (CP185): inactive
Potency (CP191): inactive
Potency (CP192): inactive
Potency (CP194): inactive
Potency (CP201): inactive
Potency (CP211): inactive
Potency (CP215): inactive
Potency (CP217): inactive
Potency (CP237): inactive
Potency (CP238): inactive

CC(=O)[C@]1(O)Cc2c(O)c3c(c(O)c2[C@@H](O[C@H]2C[C@H](N)[C@H](O)[C@H](C)O2)C1)C(=O)c1c(O)cccc1C3=O
Potency ([1]; parasite line A): 7.08 µM (active)
Potency ([1]; parasite line B): 12.6 µM (active)
Potency (3D7): 3.16 µM (active)
Potency (7G8): 1.12 µM (active)
Potency (AA1029): 7.08 µM (active)
Potency (AS120): 7.94 µM (active)
Potency (ATS189): 10 µM (active)
Potency (ATS95): 7.08 µM (active)
Potency (CP191): 6.31 µM (active)
Potency (CP192): 13.5 µM (active)
Potency (CP194): 13.5 µM (active)
Potency (CP211): 10.7 µM (active)
Potency (CP215): 12 µM (active)
Potency (CP237): 2.51 µM (active)

CCCC(=O)OC[C@@H](OC(=O)CCC)[C@@H](OC(=O)CCC)[C@H](Cn1c2nc(=O)[nH]c(=O)c-2nc2cc(C)c(C)cc21)OC(=O)CCC
activity, negative = inhibition [1, 2]: -28.7%
Potency (ATS189): inactive
Potency (CP192): inactive
Potency (CP194): inactive
Potency (CP201): inactive
Potency (CP211): inactive
Potency (CP215): inactive
Potency (CP237): inactive

COC(=O)C1=C(C)NC(C)=C(C(=O)OCC(C)C)C1c1ccccc1[N+](=O)[O-] (centres undefined)
Potency ([1]; parasite line A): 11.2 µM (active)
Potency ([1]; parasite line B): 10 µM (active)
Potency (7G8): 3.16 µM (active)
Potency (AS120): 10 µM (active)
Potency (CP191): 12.6 µM (active)

NC(=O)C(c1ccccc1)(c1ccccc1)[C@@H]1CCN(CCc2ccc3c(c2)CCO3)C1
activity, negative = inhibition [1, 2]: -17.4%
activity, negative = inhibition [1, 3]: -5.16%
Potency (3D7): inactive
Potency (7G8): 11.2 µM (active)
Potency (ATS189): inactive
Potency (C2A): inactive
Potency (CP192): inactive

CCCCCCCCCCCCCCCCCC(=O)O
activity, negative = inhibition [1, 2]: -10.1%
activity, negative = inhibition [1, 3]: -2.97%
Potency (3D7): inactive
Potency (7G8): inactive
Potency (AA1029): inactive
Potency (AS120): inactive
Potency (ATS189): inactive
Potency (ATS95): inactive
Potency (C2A): inactive
Potency (CP185): inactive
Potency (CP191): inactive
Potency (CP192): inactive
Potency (CP194): inactive
Potency (CP201): inactive
Potency (CP215): inactive
Potency (CP217): inactive
Potency (CP237): inactive
Potency (CP238): inactive

COc1cc(/C=C/C(=O)N2CCN(CC(=O)N3CCCC3)CC2)cc(OC)c1OC
activity, negative = inhibition [1, 2]: 1.12%
activity, negative = inhibition [1, 3]: 8.7%
Potency (3D7): inactive
Potency (7G8): 10 µM (active)
Potency (AA1029): inactive
Potency (ATS189): inactive
Potency (ATS95): inactive
Potency (C2A): inactive
Potency (CP185): inactive
Potency (CP191): inactive
Potency (CP192): inactive
Potency (CP194): inactive
Potency (CP201): inactive
Potency (CP211): inactive
Potency (CP215): inactive
Potency (CP217): inactive
Potency (CP237): inactive
Potency (CP238): inactive

CCCCC[C@H](O)/C=C/[C@@H]1[C@@H](C/C=C\CCCC(=O)O)[C@@H](O)C[C@H]1O
activity, negative = inhibition [1, 2]: 7.31%
activity, negative = inhibition [1, 3]: 11%
Potency (3D7): inactive
Potency (AA1029): inactive
Potency (AS120): inactive
Potency (ATS189): inactive
Potency (ATS95): inactive
Potency (C2A): inactive
Potency (CP185): inactive
Potency (CP191): inactive
Potency (CP192): inactive
Potency (CP194): inactive
Potency (CP201): inactive
Potency (CP203): inactive
Potency (CP211): inactive
Potency (CP215): inactive
Potency (CP217): inactive
Potency (CP237): inactive
Potency (CP238): inactive

c1ccc2sc(SN3CCOCC3)nc2c1
activity, negative = inhibition [1, 2]: -12.8%
Potency (3D7): inactive
Potency (7G8): 11.2 µM (active)
Potency (AA1029): inactive
Potency (ATS189): inactive
Potency (ATS95): inactive
Potency (C2A): inactive
Potency (CP185): inactive
Potency (CP191): inactive
Potency (CP192): inactive
Potency (CP194): inactive
Potency (CP201): inactive
Potency (CP211): inactive
Potency (CP215): inactive
Potency (CP217): inactive
Potency (CP237): inactive
Potency (CP238): inactive

C[S+](CC[C@H](N)C(=O)O)C[C@H]1O[C@@H](n2cnc3c(N)ncnc32)[C@H](O)[C@@H]1O (some centres undefined)
Potency (3D7): inactive
Potency (7G8): inactive
Potency (AS120): inactive
Potency (C2A): inactive
Potency (CP192): inactive
Potency (CP194): inactive
Potency (CP201): inactive
Potency (CP211): inactive
Potency (CP215): inactive
Potency (CP237): inactive

CCCSc1ccc2nc(NC(=O)OC)[nH]c2c1
activity, negative = inhibition ([1]; at 12.8 µM (top of the series), parasite line A): -19.4%
activity, negative = inhibition ([1]; at 12.8 µM (top of the series), parasite line B): -12.4%
Potency (3D7): inactive
Potency (7G8): inactive
Potency (AA1029): inactive
Potency (AS120): inactive
Potency (ATS189): inactive
Potency (ATS95): inactive
Potency (C2A): inactive
Potency (CP185): inactive
Potency (CP192): inactive
Potency (CP201): inactive
Potency (CP211): inactive
Potency (CP215): inactive
Potency (CP217): inactive
Potency (CP237): inactive
Potency (CP238): inactive
